Measured values from PubChem BioAssay.

Tests used:
[1] = tested on: Human papillomavirus type 1a protein E7 (residues 44-93); assay: small molecules binding HPV E7 44-93 – biochemical, small-molecule microarray, residues 44-93, 635 nm fluorescence, primary screen (AID 1108); settings: fluorescence 635 nm, higher = more signal;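 also: E7 fragment applied at 1 µg/mL in TBST for 1 h at 4 C; score combines spot fluorescence with its signal to noise ratio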
[2] = hepatitis C replication reporter changes, two-sided – Huh7 cells, luciferase reporter, HCV replication inhibitor project, primary screen (AID 1109); settings: Huh7 HCV replicon luciferase reporter, 48 h; higher = more signal;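 also: huh7 hepatoma cells harbouring a luciferase neomycin HCV replicon reporter; luciferase luminescence as measure of HCV replicon replication; test concentration not given here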
[3] = target: Left-right determination factor 2 (Homo sapiens) (UniProt O00292); assay: small molecules binding LEFTY2 protein – biochemical, small-molecule microarray, 635 nm fluorescence scan, primary screen (AID 1110); settings: higher = more signal
[4] = target: Calmodulin-1 (Homo sapiens) (UniProt P0DP23); assay: small molecules binding calmodulin-1 with EGTA – biochemical, small-molecule microarray, Cy5-labelled CALM1, profiling panel (AID 1111); settings: Cy5-CALM1 binding fluorescence, higher = more signal;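 also: labelled calmodulin applied in Tris saline Tween buffer holding calcium plus EGTA and DTT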
[5] = target: Calmodulin-1 (Homo sapiens) (UniProt P0DP23); assay: small molecules binding Ca-loaded calmodulin-1 – biochemical, small-molecule microarray, Cy5-labelled CALM1, plus calcium, artefact control for SMM control-protein annotation, profiling panel (AID 1112); settings: Cy5-CALM1 binding fluorescence, higher = more signal;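 also: score merges spot fluorescence with signal to noise from triplicate slides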
[6] = probe aWnt5a binding to arrayed compounds – biochemical, biotinylated probe, 635/667 nm fluorescence, primary screen (AID 1113); settings: small-molecule microarray, higher = more signal;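 also: score merges 667 nm fluorescence intensity with signal-to-noise per printed feature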
[7] = probe aShh binding to arrayed compounds – biochemical, biotinylated probe, 635/667 nm fluorescence, primary screen (AID 1114); settings: small-molecule microarray, higher = more signal;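 also: probe is biotin-labelled aShh protein from a stem cell growth factor screen; measures binding of labelled protein to compounds printed on the slide; score merges feature fluorescence at 667 nm with signal-to-noise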
[8] = probe aNog binding to arrayed compounds – biochemical, biotinylated probe, 635/667 nm fluorescence, primary screen (AID 1115); settings: small-molecule microarray, higher = more signal;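 also: probe is biotinylated aNog protein used at 0.15 µg/mL for 1 h at 4 C; z-score combines 667 nm fluorescence of each spot with its signal to noise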
[9] = target: Torsin-1A-interacting protein 1 (Homo sapiens) (UniProt Q5JTV8); assay: compound microarray binding of lysate hLAP1 – cell lysate, small-molecule microarray, COS7 lysate, 635/667 nm fluorescence, primary screen (AID 1116); settings: 635 nm fluorescence, higher = more signal
[10] = target: Alpha-bungarotoxin (Bungarus multicinctus) (UniProt P60615); assay: compounds binding labelled alpha-BTX control protein – biochemical, small-molecule microarray, Alexa647 label, 635/667 nm fluorescence, artefact control for SMM control protein annotation, profiling panel (AID 1117); settings: alpha-BTX-A647 binding fluorescence, higher = more signal
Sequence of Alpha-bungarotoxin (Bungarus multicinctus) (P60615 whole entry, looked up): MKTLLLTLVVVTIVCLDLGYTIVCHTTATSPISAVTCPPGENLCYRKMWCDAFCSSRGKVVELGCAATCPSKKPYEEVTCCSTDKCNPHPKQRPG

Sequence of Left-right determination factor 2 (Homo sapiens) (O00292 whole entry, looked up): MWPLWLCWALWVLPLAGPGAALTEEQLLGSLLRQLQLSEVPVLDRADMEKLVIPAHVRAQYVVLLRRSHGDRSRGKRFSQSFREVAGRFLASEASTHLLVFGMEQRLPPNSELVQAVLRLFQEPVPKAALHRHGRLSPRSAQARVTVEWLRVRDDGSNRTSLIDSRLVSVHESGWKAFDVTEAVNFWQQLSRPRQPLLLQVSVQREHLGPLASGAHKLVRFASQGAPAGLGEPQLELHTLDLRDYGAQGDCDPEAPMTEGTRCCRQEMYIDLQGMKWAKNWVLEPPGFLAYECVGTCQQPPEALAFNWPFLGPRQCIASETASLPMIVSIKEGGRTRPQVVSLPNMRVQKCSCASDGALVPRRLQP
Sequence of Torsin-1A-interacting protein 1 (Homo sapiens) (Q5JTV8 whole entry, looked up): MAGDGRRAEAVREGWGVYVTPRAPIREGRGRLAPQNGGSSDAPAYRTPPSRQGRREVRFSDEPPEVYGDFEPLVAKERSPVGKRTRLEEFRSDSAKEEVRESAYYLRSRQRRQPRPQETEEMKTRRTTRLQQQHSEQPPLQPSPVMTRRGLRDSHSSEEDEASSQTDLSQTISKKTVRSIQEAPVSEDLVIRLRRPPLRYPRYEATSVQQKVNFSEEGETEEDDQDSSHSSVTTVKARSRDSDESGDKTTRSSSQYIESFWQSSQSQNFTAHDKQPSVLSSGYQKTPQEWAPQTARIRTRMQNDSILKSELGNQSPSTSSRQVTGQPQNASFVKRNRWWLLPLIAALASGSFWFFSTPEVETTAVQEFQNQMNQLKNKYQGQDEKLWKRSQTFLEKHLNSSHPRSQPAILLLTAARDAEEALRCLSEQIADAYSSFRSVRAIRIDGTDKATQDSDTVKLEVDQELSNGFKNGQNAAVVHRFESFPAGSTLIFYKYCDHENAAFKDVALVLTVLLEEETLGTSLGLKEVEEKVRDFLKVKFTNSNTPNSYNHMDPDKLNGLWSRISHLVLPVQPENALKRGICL

Row | SMILES | composite z-score [1] | z-score [2] | composite z-score [3] | composite z-score [4] | composite z-score [5] | composite z-score [6] | composite z-score [7] | composite z-score [8] | composite z-score [9] | composite z-score [10]
1 | NC(=O)N1C(=O)C2C(C1=O)C1C=C(CCCO)C2C(C2CC2)N1Cc1cccc(OC(F)(F)F)c1 (stereo not given) | 0.504 | -1.4 | -0.219 | -0.143 | 0.2 | -0.173 | -0.138 | 0.56 | 0.691 | -0.187
2 | COC(=O)[C@@]1(Cc2ccccc2CN=[N+]=[N-])N=C(c2ccc(OCCCO)cc2)O[C@H]1c1ccccc1CN=[N+]=[N-] | 0.445 | -2.92 | -2.01 | 0.0829 | 0.526 | 0.0733 | -0.156 | 0.96 | 1.1 | 0.0937
3 | CN(C)CCCNC(=O)[C@@H]1c2ccccc2C(=O)N(C2CCCCC2)[C@H]1c1ccc(CO)cc1 | 1.44 | -2.43 | 1.17 | 1.41 | -0.179 | -0.0459 | 0.191 | -0.312 | 0.87 | 0.233
4 | COCCOC(=O)N1C(=O)[C@@]2(c3cc(C#CCC(C(=O)OC)C(=O)OC)ccc31)[C@H](C(=O)NC[C@H](O)c1ccccc1)[C@H]1C(=O)O[C@H](c3ccccc3)[C@H](c3ccccc3)N1[C@@H]2c1ccc(OCCO)cc1 | 1.36 | -1.92 | 0.793 | 1.39 | -0.0628 | -0.0792 | 0.0141 | -0.367 | 0.314 | 0.973
5 | COC(=O)C1N=C(c2ccc(OCCCO)cc2)N(c2ccccc2)O1 (stereo not given) | 0.154 | -2.69 | 0.681 | 0.933 | 0.576 | -0.196 | -0.0681 | 0.438 | 0.924 | 2.07
6 | COC(=O)[C@@]1(Cc2ccc(F)cc2)[C@H]2c3cc(C(=O)N4CCCC4)n(C)c3C[C@H]2CN1C(=O)c1ccccc1 | -0.919 | -1.4 | -0.917 | 2.5 | 1.11 | 0.122 | 0.0044 | 1.39 | 2.84 | 0.121
7 | O=C1N[C@@H](Cc2ccccc2)C(=O)N2[C@@H]1C[C@@H](C(=O)O)[C@H]2c1ccc(O)cc1 | 0.436 | 2.57 | 0.572 | 0.58 | -0.661 | 0.0718 | 0.0711 | -0.0382 | 0.466 | 0.431
8 | C[C@]1(C(=O)NCCN2CCOCC2)c2ccccc2C(=O)N(Cc2cc(F)cc(C(F)(F)F)c2)[C@H]1c1ccc(CO)cc1 | 1.38 | -1.06 | -1.37 | -0.17 | -1.02 | -0.148 | -0.0222 | -0.41 | 1.88 | 2.4
9 | COC(=O)[C@@]1(Cc2ccc(F)cc2)[C@H]2c3cc(C(=O)N4CCCC4)n(CC4CC4)c3C[C@H]2CN1C(=O)c1ccccc1 | 1.39 | -1.94 | 1.29 | 2.43 | 0.701 | 0.0139 | 0.184 | 1.96 | 1.22 | 1.33
10 | O=C1C2C=CC(C(O)c3ccco3)N(Nc3ccccc3)C2C(=O)N1c1ccccc1 (stereo not given) | -0.335 | 0.305 | -0.756 | -0.136 | 0.245 | -0.006 | 0.0121 | 0.181 | -0.479 | -0.0188
11 | CCN(CC)c1ccc(N2CC=CC34O[C@@H]5C=CCCOC(=O)C5[C@H]3C(=O)N(CCO)[C@@H]4C2=O)cc1 (stereo not given in full) | -0.595 | -0.362 | -1.37 | -0.547 | -0.183 | -0.214 | -0.26 | 2.13 | -1.01 | 0.253
12 | CCCCC(=O)N(CCN1CCOCC1)[C@@H]1CC(C(=O)NCCO)=C[C@H](Oc2c(I)cc(CO)cc2OC)[C@H]1O | 0.33 | 0.282 | 0.653 | -0.282 | -0.598 | -0.19 | -0.358 | -0.31 | -0.0458 | 0.354
13 | CN(C)CCCCCCNC(=O)[C@@H]1C[C@@H]2C(=O)N[C@@H](CCCCN)C(=O)N2[C@@H]1c1ccc(O)cc1 | 1.53 | 0.805 | 1.62 | 2.11 | 0.347 | 1.28 | 2.47 | 1.96 | 4.63 | 3.03
14 | COc1cc(NN2C(C(O)C3CCCCC3)C=CC3C(=O)N(c4ccccc4)C(=O)C32)cc(OC)c1OC (stereo not given) | 1.05 | -1.1 | -0.79 | 2.13 | 1.23 | 0.141 | -0.11 | 0.658 | 1.5 | 1.98
15 | CN(C)C(=O)[C@]1(CCS(=O)(=O)c2ccccc2)N=C(c2ccc(OCCCO)cc2)O[C@@H]1c1ccccc1 | 1.44 | -2.25 | 0.389 | 1.72 | 0.513 | -0.034 | 0.582 | -0.565 | 1 | 0.915
16 | COc1ccc(C#Cc2ccc3c(c2)[C@]2(C(=O)N3)[C@H](C(=O)Nc3nc4ccccc4s3)[C@H]3C(=O)O[C@H](c4ccccc4)[C@H](c4ccccc4)N3[C@@H]2c2ccccc2OCCO)cc1 | 1.18 | -1.67 | 0.282 | 1.55 | 0.436 | -0.0685 | -0.282 | -0.273 | 0.471 | 1.02
17 | COc1ccc(C(=O)Nc2cccc(CN3C(=O)[C@@]4(O[C@@H](CC(=O)N(CCO)Cc5ccccc5)[C@H]([Si](C)(C)c5ccc(OC)cc5)[C@H]4C)c4ccccc43)c2)cc1 | 1.18 | -3.89 | 0.344 | 0.822 | -0.0254 | -0.187 | -0.206 | -0.38 | 1.12 | 0.681
18 | [N-]=[N+]=NC[C@H](Cc1ccccc1)NC(=O)c1ccccc1 | -0.778 | 2.25 | -0.0257 | -0.334 | -0.203 | -0.0269 | -0.0146 | -0.293 | 0.363 | 0.0961
